Our source for the outcome and AC50 values is PubChem BioAssay (EPA / NIEHS).

Some compounds were tested as several samples or in several runs, with calls that do not always agree. Active and inactive are the calls of the source. The calls were made as follows: active = hit-call score of the fitted dose curve at least 0.9, where 1 is the maximum; inactive = score below 0.9.

Cellular tumor antigen p53 (Homo sapiens), sequence (P04637 whole entry, looked up, the tested form may be a part): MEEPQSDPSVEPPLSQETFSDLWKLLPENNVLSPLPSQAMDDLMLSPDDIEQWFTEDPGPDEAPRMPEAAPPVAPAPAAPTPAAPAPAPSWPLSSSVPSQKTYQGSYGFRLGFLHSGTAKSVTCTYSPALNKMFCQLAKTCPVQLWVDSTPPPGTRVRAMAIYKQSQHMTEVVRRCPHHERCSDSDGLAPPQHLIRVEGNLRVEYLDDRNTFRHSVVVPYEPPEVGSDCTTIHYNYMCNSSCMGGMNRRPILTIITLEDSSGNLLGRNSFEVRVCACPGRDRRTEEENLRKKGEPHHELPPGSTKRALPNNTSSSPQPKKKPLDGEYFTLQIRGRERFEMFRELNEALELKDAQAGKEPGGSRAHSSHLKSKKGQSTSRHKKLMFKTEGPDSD

For one assay, the target named is Cellular tumor antigen p53 (Homo sapiens) (UniProt P04637). Put plainly: ATG_p53_CIS: Attagene CIS-FACTORIAL HepG2 Assay for human p53 Transcription Factor (AID 2282994). The following applies: HepG2 p53 cis-element reporter, Attagene mRNA; actives raise or lower the signal. The method, boiled down:
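In HepG2 cells, reporter transcription units under cis-regulatory promoters were transiently introduced. Following 24 h treatment, RNA was processed to labelled, digested cDNA fragments read by capillary electrophoresis; fitting was bidirectional versus DMSO.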
Consider `O=P(OCC(Br)CBr)(OCC(Br)CBr)OCC(Br)CBr` (stereo not given), for which the outcome was inactive.
On to `CCOC(=O)c1ccccc1C(=O)OCC`, for which the call was inactive.
Usually AC50 stands for the concentration giving half of the maximal activity seen. As for `OCC(F)(F)OC(F)(F)C(F)(F)OC(F)(F)C(F)(F)OC(F)(F)CO`, the AC50 is 29.8 µM (active).
With `COC(N)=O`, the molecule was called inactive.
As to `COP(N)(=S)OC`, the outcome was inactive.
Same read-out and setting: as for `FC(F)(F)C(F)(C(F)(F)F)C(F)(F)C(F)(F)CC1CO1` (stereo not given), the entry is “inactive”; as for `O=C(CBr)OCc1ccccc1`, “inactive”.
Same read-out and setting: as for `Clc1ccc(Oc2ccccc2)cc1`, the entry is “inactive”; as for `OCC1CO1` (stereo not given), “inactive”.
Still for that read-out and setting: for `Oc1ccc(I)cc1` the value was “inactive”.
Consider `NNC(N)=S`, for which the call was inactive.
On the same count and under the same terms, as for `ClC(Cl)(Cl)c1ccccc1`, the entry is “inactive”; as for `CC(C)CBr`, “inactive”.
Regarding `CC1=C(C(=O)Nc2ccccc2)S(=O)(=O)CCO1`, the AC50 was 58 µM (active).
On to `CCOc1ccc(C(C)(C)COCc2cccc(Oc3ccccc3)c2)cc1`, for which the molecule was called inactive.
For the molecule `CCOS(=O)(=O)OCC`, the molecule was called inactive.
For the molecule `c1ccc(OP(Oc2ccccc2)Oc2ccccc2)cc1`, the molecule was classed as inactive.
The same measure, in the same setting: as for `Nc1ccc([N+](=O)[O-])cc1Cl`, the entry is “inactive”.
Still for that read-out and setting: as for `C=C(C)C(=O)OCC1CO1` (stereo not given), the entry is “inactive”; as for `Cc1ccc(O)cc1C`, “inactive”.

Read-out in another assay: not listed separately
Put plainly: BSK_3C_TissueFactor: BioMAP Diversity Plus: 3C Assay for Tissue Factor Biomarker Activity (AID 2282997). The following applies: BioMAP 3C HUVEC, tissue factor biomarker readout; actives raise or lower the signal. The method, boiled down:
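After a 24 h chemical exposure of primary human umbilical vein endothelial cells, Tissue Factor levels were quantified by ELISA.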
Regarding `CCOP(=S)(Oc1ccc([N+](=O)[O-])cc1)c1ccccc1` (stereo not given), the outcome was inactive.
As to `COP(=O)(O)OC`, the result was inactive.
`C=CC(=O)OCC(F)(F)C(F)F`: the AC50 is 24.6 µM (active) and the outcome was inactive.
On to `O=C(O)C(F)(OC(F)(F)C(F)(F)C(F)(F)F)C(F)(F)F` (stereo not given), for which the result was inactive.
Consider `O=P(OCC(Br)CBr)(OCC(Br)CBr)OCC(Br)CBr` (stereo not given), for which the result was inactive.
Turning to `N#Cc1cc([N+](=O)[O-])ccc1N`, the concentration at half-maximal activity (AC50) was 0.706 µM (active).
Still for that read-out and setting: for `O=c1ssc(Cl)c1Cl` the value was 5.68 µM (active).
For the molecule `CCOC(=O)c1ccccc1C(=O)OCC`, the outcome was inactive.
Consider `CCOP(=S)(OCC)SCSc1ccc(Cl)cc1`, for which the AC50 was 0.0123 µM (active).
As for `OCC(F)(F)OC(F)(F)C(F)(F)OC(F)(F)C(F)(F)OC(F)(F)CO`, the result was inactive.
On the same count and under the same terms, for `COP(N)(=S)OC` the value was “inactive”; for `CC(C)(C)c1ccc(O)cc1`, “inactive”; for `FC(F)(F)C(F)(C(F)(F)F)C(F)(F)C(F)(F)CC1CO1` (stereo not given), “inactive”.
On the same count and under the same terms, for `COCCOCCO` the value was “inactive”.
The same measure, in the same setting: for `OCC1CO1` (stereo not given) the value was “inactive”; for `CCCCC(CC)COC(=O)c1c(Br)c(Br)c(Br)c(Br)c1C(=O)OCC(CC)CCCC` (stereo not given), “inactive”.
Turning to `ClC(Cl)(Cl)c1ccccc1`, the outcome was inactive.
On to `C=CC(=O)OCC(CC)(COC(=O)C=C)COC(=O)C=C`, for which the AC50 is 1.5 µM (active).
As to `CCOc1ccc(C(C)(C)COCc2cccc(Oc3ccccc3)c2)cc1`, the outcome was inactive.
With `CCOS(=O)(=O)OCC`, the outcome was inactive.
On the same count and under the same terms, as for `c1ccc(OP(Oc2ccccc2)Oc2ccccc2)cc1`, the entry is “inactive”; as for `ClC(Cl)c1ccccc1`, “inactive”; as for `Nc1ccc([N+](=O)[O-])cc1Cl`, “inactive”.
With `Cc1ccc(O)cc1C`, the outcome was inactive.
